Experimental data from PubChem BioAssay (NCATS).
Records with an inconclusive call do not appear. Entries that show only a call come without a potency. Values without a mark were called inactive. The source made the active and inactive calls. Calls come from the whole dose curve; as a rule, active = well fitted curve in the direction sought with a large enough effect; inconclusive = small, poorly fitted or top-dose-only effect, or another doubt; inactive = no such curve, though single readings can be large; an effect the other way counts as inactive or inconclusive. Square brackets hold non-standard residues; d marks the D form. Peptide text beside a SMILES is read from it. ξ: configuration not given here. ξPhe(βξ-Me) = CC(c1ccccc1)C(N)C(=O)O; GABA = NCCCC(=O)O

Legend:
[1] = biological target: Cellular tumor antigen p53 (Homo sapiens) (UniProt P04637); assay: Primary qHTS for small molecule compounds that upregulate eGFP-tagged delta133p53alpha (in N-terminal) cells. (AID 2060322); conditions: NCI-H358 eGFP-delta133p53alpha fluorescence, 24 h; activation: stronger effect = higher value; note: nearly all actives have a fitted effect of over 75% in size; note: potency is the fitted concentration of half-maximal effect; for activation: series mostly up to about 56 µM
Method in brief: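 NCI-H358 cells pre-induced 24 h with 10 ng/ml doxycycline to express N-terminal eGFP-delta133p53alpha, then dosed 24 h at 37C without doxycycline; fixed, Hoechst-stained, GFP intensity by laser scanning cytometry, normalized to DMSO (0%) and 57.5 uM 5-azacytidine (100%).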

[2] = biological target: Aldehyde dehydrogenase, mitochondrial (Homo sapiens) (UniProt P05091); assay: qHTS for Inhibitors of the Aldehyde Dehydrogenase Family (ALDH2) Primary screen (AID 2061308); note: nearly all actives have a fitted effect of over 55% in size
[3] = biological target: Retinaldehyde dehydrogenase 3 (Homo sapiens) (UniProt P47895); assay: qHTS for Inhibitors of the Aldehyde Dehydrogenase Family (ALDH1A3) Primary screen (AID 2061315)

Cellular tumor antigen p53 (Homo sapiens), sequence (P04637 whole entry, looked up): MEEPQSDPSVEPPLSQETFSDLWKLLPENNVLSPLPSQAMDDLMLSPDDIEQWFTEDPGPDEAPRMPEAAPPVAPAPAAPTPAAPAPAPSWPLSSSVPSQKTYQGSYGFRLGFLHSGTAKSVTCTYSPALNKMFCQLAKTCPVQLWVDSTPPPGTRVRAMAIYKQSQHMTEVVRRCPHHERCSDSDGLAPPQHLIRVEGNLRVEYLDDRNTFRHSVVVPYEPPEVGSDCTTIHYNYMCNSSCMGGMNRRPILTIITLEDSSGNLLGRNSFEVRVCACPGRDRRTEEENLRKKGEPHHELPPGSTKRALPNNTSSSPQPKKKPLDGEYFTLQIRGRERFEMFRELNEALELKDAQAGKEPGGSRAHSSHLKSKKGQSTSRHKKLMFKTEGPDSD

| SMILES | activation [1] [%] | Potency [2] | Potency [3] | activity change, negative = inhibition [2] | activity change, negative = inhibition [3] | Potency [1] |
| --- | --- | --- | --- | --- | --- | --- |
| CCC1=C(C)C(=O)C(C)CC12C(=O)CCC2C(=O)O (stereo not given) | -11.5 | inactive | inactive |  |  |  |
| CC(=O)OC1C(OC(=O)c2ccccc2)C2C(=C(C)CCC2(C)C)C23CCC(C)(C2)C(=O)CC13 (stereo not given) | -13 | inactive | inactive |  |  |  |
| CC(C)=CC/C=C(/C)[C@H]1CC[C@]2(C)[C@@H]1[C@H](O)CC1[C@@]3(C)CC[C@H](O)C(C)(C)[C@@H]3[C@@H](O[C@@H]3O[C@H](CO)[C@@H](O)[C@H](O)[C@H]3O[C@@H]3O[C@@H](C)[C@H](O)[C@@H](O)[C@H]3O)C[C@]12C (stereo not given in full) | -7.63 | inactive | inactive |  |  |  |
| CC1=CC(=O)C2C(C)(C)CCC[C@]2(C)[C@H]1CO (stereo not given in full) | -3.82 | inactive | inactive |  |  |  |
| O=C(O[C@H]1[C@@H]2C[C@@H]3OC[C@@](O)([C@H]2[C@H](O[C@@H]2O[C@H](CO)[C@@H](O)[C@H](O)[C@H]2O)O3)[C@@H]1O)c1ccccc1 | 5.36 | inactive | inactive |  |  |  |
| COc1c2c(c(C)c3c1C(=O)OC3)OC1(C)CC(O)C34OC(OC)(CCC3(C)C1C2)OC4(C)CO (stereo not given) | 13 | inactive | inactive |  |  |  |
| C/C=C(\C)C(=O)O[C@H]1C[C@](C)(O)[C@H]2CC=C(C)[C@H]2[C@@H]2OC(=O)[C@H](C)[C@H]21 | -15.2 | inactive | inactive |  |  |  |
| Cc1cc(O)cc(O[C@@H]2O[C@H](CO)[C@@H](O)[C@H](O)[C@H]2O)c1 | -6.11 | inactive | inactive |  |  |  |
| COC(=O)C[C@@H]1C(C(=O)O)=CO[C@@H](O[C@@H]2O[C@H](CO)[C@@H](O)[C@H](O)[C@H]2O)/C1=C\COC(=O)/C=C/c1ccc(O)c(OC)c1 | 6.87 | inactive | inactive |  |  |  |
| CC(=O)OC1CC2C(C)(C)C(=O)C=CC2(C)C2CC(=O)C3=C(CCC3C3=CC(O)OC3=O)C12C (stereo not given) | -12.2 | inactive | inactive |  |  |  |
| Cc1ccc(C2(COC(=O)C(C)C)CO2)c(OC(=O)C(C)C)c1 (stereo not given) | 3.82 | inactive | inactive |  |  |  |
| CCCOC(c1cc2nccc(C(=O)O)c2[nH]1)c1ccccc1Cl (stereo not given) | 0.333 | inactive | inactive |  |  |  |
| Clc1ccc(CN[C@H]2CCN(c3ncc(Br)cn3)C2)c(Cl)c1 | 3.57 | inactive | inactive |  |  |  |
| CC1(C)COC(=O)[C@@H]1O[C@@H]1O[C@H](CO)[C@@H](O)[C@H](O)[C@H]1O | -11.6 | inactive | inactive |  |  |  |
| C[C@@H]1O[C@@H](O[C@H]2[C@H](O[C@H]3[C@H](O[C@H]4CC[C@@]5(C)C(CC[C@]6(C)C5CC=C5[C@@H]7CC(C)(C)CC[C@]7(C(=O)O[C@@H]7O[C@H](CO)[C@@H](O[C@@H]8O[C@@H](C)[C@H](O)[C@@H](O)[C@H]8O)[C@H](O)[C@H]7O)CC[C@]56C)C4(C)C)OC[C@H](O)[C@@H]3O)O[C@H](CO)[C@@H](O)[C@@H]2O)[C@H](O)[C@H](O)[C@H]1O (stereo not given in full) | 7.14 |  |  | 3.25% [at 11.2 µM] | -3.58% [at 11.2 µM] |  |
| C[C@@H]1O[C@@H](OC[C@H]2O[C@@H](OCC3CCC4CC3C4(C)C)[C@H](O)[C@@H](O)[C@@H]2O)[C@H](O)[C@H](O)[C@H]1O (stereo not given in full) | 16.1 | inactive | inactive |  |  |  |
| c1ccc(Cc2ncc3c(n2)CCNCC3)cc1 | 7 | inactive | inactive |  |  |  |
| C=C1C(=O)OC2CC(COC(=O)C(C)C)=C(C(C)CCCOC(C)=O)[C@@H](OC(C)=O)C12 (stereo not given in full) | 6.87 | inactive | inactive |  |  |  |
| Nc1ncnc2c1c(-c1ccc(Cl)cc1)nn2-c1cccc(-c2cnnn2Cc2cccc(-c3ccccc3)c2)c1 | 8.04 | inactive | inactive |  |  |  |
| C=C[C@H]1[C@H](O[C@@H]2O[C@H](CO)[C@@H](O)[C@H](O)[C@H]2O)OC=C(C(=O)OC)[C@H]1CCO | -7.63 | inactive | inactive |  |  |  |
| Fc1cccc(CN(C2=NCCN2)c2c(Cl)cccc2Cl)c1 | -15 | inactive | inactive |  |  |  |
| N#Cc1cccc(C(=O)Nc2cc(-c3ccccc3)nn2-c2ccccc2)c1 | -0.893 | inactive | inactive |  |  |  |
| COC(=O)C1=COC(OC2OC(CO)C(O)C(O)C2O)C2C(C)CC(=O)C12O (stereo not given) | -4.46 | inactive | inactive |  |  |  |
| CC1=C2C(O)C(=O)OC(c3ccoc3)C2(C)CCC1O (stereo not given) | -16 | inactive | inactive |  |  |  |
| C=CC(C)(O)C(O)CC1C(C)(O)C(O)C(O)C2C(C)(C)CCCC21C (stereo not given) | -20.6 | inactive | inactive |  |  |  |

| SMILES | activation [1] [%] | Potency [2] | Potency [3] | activity change, negative = inhibition [2] | activity change, negative = inhibition [3] | Potency [1] |
| --- | --- | --- | --- | --- | --- | --- |
| CC(=O)OC1CC(C(C)(C)O)OC2CCC3(C)OC4=C(C(=O)C=C5C(C)C(OC(C)=O)C6(C)C(C)OC546)C(O)C3C12C (stereo not given) | 2.68 | inactive | inactive |  |  |  |
| C/C(=C\CO[C@@H]1O[C@H](CO[C@H]2OC[C@](O)(CO)[C@H]2O)[C@@H](O)[C@H](O)[C@H]1O)C(C)(C)O | -5.34 | inactive | inactive |  |  |  |
| CC1=C2C[C@H]3O[C@@]3(C)CCC3O[C@@]3(C)C[C@@]2(O)OC1=O (stereo not given in full) | -2.29 | inactive | inactive |  |  |  |
| CC(C)(C)OC(=O)c1ncn2c1C(C)(C)Nc1ccccc1-2 | -12.5 | inactive | inactive |  |  |  |
| C[C@@H]1O[C@@H](O[C@H]2[C@H](O)[C@@H](O)[C@H](O[C@H]3[C@H](O[C@H]4CC[C@@]5(C)C(=CC[C@@H]6C5CC[C@]5(C)[C@@H]7[C@H](C[C@@H]65)O[C@]5(CC[C@@](C)(CO[C@@H]6O[C@H](CO)[C@@H](O)[C@H](O)[C@H]6O)O5)[C@H]7C)C4)O[C@H](CO)[C@@H](O)[C@@H]3O)O[C@@H]2CO)[C@H](O)[C@H](O)[C@H]1O (stereo not given in full) |  | inactive | inactive |  |  | 3.6 µM (active) |
| CC(C)(OC1OC(CO)C(O)C(O)C1O)C1CCC(O)(CO)C2CC(=O)C(C)(O)C2C1 (stereo not given) | 22.9 | inactive | inactive |  |  |  |
| CC1CC(=O)C2=C(CCC3(O)C(O)c4c(O)cccc4C(=O)C23O)C1 (stereo not given) | 12.2 | inactive | inactive |  |  |  |
| N#Cc1ccc(-c2ccc(S(=O)(=O)Nc3cccc(N)n3)cc2)cc1 | 2.86 | inactive | inactive |  |  |  |
| C=C1C(OC(C)=O)[C@@]23CCC4[C@](C)(C(=O)O)CCC[C@@]4(C)[C@]2(O)CC[C@H]1C3 (stereo not given in full) | 8.93 | inactive | inactive |  |  |  |
| CC1=CC(=O)CC(C)(C)C1/C=C/C(C)OC1OC(COC2OCC(O)C(O)C2O)C(O)C(O)C1O (stereo not given) | 8.93 | inactive | inactive |  |  |  |
| Cc1cc(C(N)=O)ccc1-n1c(CCC(=O)O)ccc1-c1ccc(-n2ccnc2)cc1 | -2.68 | inactive | inactive |  |  |  |
| OCC1OC(Oc2cc(O)c3c(c2)OC(c2ccc(O)cc2)C(O)C3)C(O)C1O (stereo not given) | -25.2 | inactive | inactive |  |  |  |
| C=C1C(=O)O[C@@H]2/C=C(/C)CC3C=C(C[C@H](OC(=O)/C(C)=C\C)[C@@H]12)C(=O)O3 (stereo not given in full) |  | inactive | inactive |  |  | 11.7 µM (active) |
| Nc1ccc(-n2nc(C(F)(F)F)cc2C(F)(F)F)cc1 | 0.893 | inactive | inactive |  |  |  |
| C=C1CCC[C@]2(C)CC[C@@](O)(C(=C)C(=O)O)C[C@@H]12 | 24.1 | inactive | inactive |  |  |  |
| COc1ccc(/C=C/C(=O)O[C@H]2[C@H](O[C@H]3[C@@H]4C=CO[C@@H](O[C@@H]5O[C@H](CO)[C@@H](O)[C@H](O)[C@H]5O)[C@@H]4[C@@]4(CO)O[C@@H]34)O[C@@H](C)[C@H](O)[C@H]2OC(C)=O)cc1 | -0.763 | inactive | inactive |  |  |  |
| CC(=O)CCC1=C(C)C(O[C@@H]2O[C@H](CO)[C@@H](O)[C@H](O)[C@H]2O)C(O)CC1(C)C (stereo not given in full) | -3.82 | inactive | inactive |  |  |  |
| CC(=O)N[C@H](Cc1ccc(O)cc1)C(=O)N[C@H](CCCN=C(N)N)C(=O)N[C@H](Cc1ccccc1)C(N)=O (Ac-[dY]-[dR]-[dF]-NH2) | -15.7 | inactive | inactive |  |  |  |
| CC(C)CC1NC(=O)C(C(C)c2ccccc2)NC(=O)C(C(C)C)NC(=O)C(C)NC(=O)CCCNC(=O)C(Cc2c[nH]c3ccccc23)NC(=O)C(C)NC1=O (stereo not drawn) (cyclo([GABA]AV[ξPhe(βξ-Me)]LAW); configuration not given here) | 8.4 | inactive | inactive |  |  |  |
| C=C1CCC2C(C)(C)C(O)CCC2(C)C1CCC(C)CCOC(=O)CCC(=O)O (stereo not given) | -3.82 | inactive | inactive |  |  |  |
| O=C(NC1CCC1)c1ccc(C#Cc2cccc(F)c2)nc1 | 21.4 | inactive | inactive |  |  |  |
| COc1ccc(/C=C/C(=O)O[C@@H]2[C@@H](O)[C@@H](O)[C@H](O[C@H]3[C@@H]4C=CO[C@@H](O[C@@H]5O[C@H](CO)[C@@H](O)[C@H](O)[C@H]5O)[C@@H]4[C@@]4(CO)O[C@@H]34)O[C@H]2C)cc1 | -16 | inactive | inactive |  |  |  |
| CC(=C/C(=O)O)/C=C/[C@]1(O)[C@@]2(C)CO[C@]1(C)C[C@H](O[C@@H]1O[C@H](CO)[C@@H](O)[C@H](O)[C@H]1O)C2 | -16.1 | inactive | inactive |  |  |  |
| C/C=C\NC(=O)C1NC(=O)C(CC(N)=O)NC(=O)C(NC(=O)C(=O)C(C)CC)Cc2ccc(O)c(c2)-c2cccc3c2NC(=O)C3(O)C1O (stereo not given) | 3.82 | inactive | inactive |  |  |  |
| CC(C)/C=C1\NC(=O)C(C(C)C)n2c1nc1c(c2=O)C=CC=CO1 (stereo not given) | -7.63 | inactive | inactive |  |  |  |
